This is an account of results in PubChem BioAssay (EPA / NIEHS).

Calls of active or inactive are those of the source. How the source made its calls: active means hit-call score of the fitted dose curve at least 0.9, where 1 is the maximum; inactive means score below 0.9.

One assay in a line: CEETOX_H295R_OHPROG_noMTC: CeeTox H295R High-throughput Steroidogenesis Assay for OH-Progesterone (OHPROG), maximum tolerated concentration (MTC) filtered results only (AID 2283914). Particulars: actives raise or lower the signal. In a few lines:
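After 48 h forskolin (10 uM) prestimulation, H295R adrenal cells received test chemical in 0.1% DMSO for 48 h. Medium 17alpha-hydroxyprogesterone was MTBE-extracted and measured by HPLC-MS/MS; gain or loss relative to DMSO, no MTT-based MTC filtering.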
For orientation: AC50 means the concentration at which the activity in the assay is half-maximal. For the compound `Nc1nc(=S)c2[nH]cnc2[nH]1`, the half-maximal activity concentration (AC50) is 74.3 µM (active).
For `NC(=Nc1ccccc1)Nc1ccccc1`, the compound was called inactive.
For `O=C(Oc1ccccc1)c1cccc(C(=O)Oc2ccccc2)c1`, the outcome was inactive.
On to `C=CCc1ccc(OC)c(OC)c1`, for which the compound was called inactive.

A short description of another assay: CEETOX_H295R_CORTISOL_noMTC: CeeTox H295R High-throughput Steroidogenesis Assay for Cortisol, maximum tolerated concentration (MTC) filtered results only (AID 2283916). Conditions: actives raise or lower the signal. The protocol:
CEETOX_H295R is a cell-based, multiplexed-readout assay that uses H295R, a human adrenal gland cell line, with measurements taken at 48 hours after chemical dosing in a 96-well plate.CEETOX_H295R_CORTISOL_noMTC is one of 12 assay component(s) measured or calculated from the CEETOX_H295R assay (11 hormones and 1 viability assay). It is designed to make measurements of hormone induction, a form of inducible reporter, as detected with absorbance signals by HPLC-MS-MS technology. The concentrations for these components have not been pre-filtered for the maximum tolerated concentration (MTC) based on the MTT assay (_noMTC).Data from the assay component CEETOX_H295R_CORTISOL_noMTC was analyzed into 1 assay endpoint. This assay endpoint, CEETOX_H295R_CORTISOL_noMTC, was analyzed with bidirectional fitting relative to DMSO as the negative control and baseline of activity. Using a type of inducible reporter, gain or loss-of-signal activity using HPLC-MS-MS was used to understand synthesis of Cortisol in H295R cell line at 48hr of chemical exposure, without filtering concentrations for maximum tolerated concentration (MTC). To generalize the intended target to other relatable targets, this assay endpoint is annotated to the steroid hormone intended target family, where the subfamily is glucocorticoids.
Cell culture and media preparation procedures were conducted in accordance with OECD Test No. 456 guidelines, with minor modifications. H295R cells (ATCC CRL-2128) were expanded for 5 passages and frozen in batches in liquid nitrogen. […] For steroid quantification, media samples were shipped to OpAns, LLC (Durham, NC) on dry ice, and samples were thawed to room temperature prior to liquid-liquid extraction. […] Steroid hormones were separated by HPLC, eluted using a reverse phase C18 gradient with electrospray positive ionization, followed by quantification by tandem mass spectrometry (MS/MS). Data were acquired on a MassHunter Workstation Acquisition version B03.01 (Agilent Technologies, Inc.) and processed using MassHunter Quantitative Analysis for QQQ. Accuracy was determined for each hormone analyte from 3 standards to determine upper and lower limits of quantification (ULOQ and LLOQ, respectively) using a 7-point standard curve. Precision and accuracy of the extraction and quantification methods were calculated as the percent relative standard deviation (%RSD) of the spiked standards and percent spiked standard recovered, respectively. The goal was to achieve 100% accuracy (i.e., recover all spiked-in standard at quantification with minimal loss during run time) and good precision (i.e., have %RSD <15% to ensure reproducibility). Test medium was removed following chemical exposure, and cell viability was evaluated in the same wells by MTT. […]
As to `Nc1nc(=S)c2[nH]cnc2[nH]1`, the AC50 is 37 µM (active).
In the case of `NC(=Nc1ccccc1)Nc1ccccc1`, the half-maximal activity concentration (AC50) is 44.4 µM (active).
Consider `O=C(Oc1ccccc1)c1cccc(C(=O)Oc2ccccc2)c1`, for which the call was inactive.
On to `C=CCc1ccc(OC)c(OC)c1`, for which the outcome was inactive.

The next assay in a line: CEETOX_H295R_CORTIC_noMTC: CeeTox H295R High-throughput Steroidogenesis Assay for Corticosterone (CORTIC), maximum tolerated concentration (MTC) filtered results only (AID 2283917). Conditions: actives raise or lower the signal. The method, boiled down: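 Human adrenal H295R cells were prestimulated 48 h with 10 uM forskolin, then exposed 48 h to chemical in 0.1% DMSO. Medium corticosterone was MTBE-extracted and quantified by HPLC-MS/MS; bidirectional fits versus DMSO, concentrations not MTC-filtered.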
In the case of `Nc1nc(=S)c2[nH]cnc2[nH]1`, the AC50 was 33.3 µM (active).
Regarding `NC(=Nc1ccccc1)Nc1ccccc1`, the AC50 was 39.1 µM (active).
Take `O=C(Oc1ccccc1)c1cccc(C(=O)Oc2ccccc2)c1`: the call was inactive.
For `C=CCc1ccc(OC)c(OC)c1`, the compound was classed as inactive.

The next assay can be described thus: CEETOX_H295R_DOC_noMTC: CeeTox H295R High-throughput Steroidogenesis Assay for DOC, maximum tolerated concentration (MTC) filtered results only (AID 2283918). Conditions: actives raise or lower the signal. The method, boiled down:
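11-Deoxycorticosterone secreted by human adrenal H295R cells quantified by HPLC-MS/MS after 48 h chemical exposure (0.1% DMSO), following 48 h 10 uM forskolin prestimulation. Concentrations not filtered by MTT-derived MTC; bidirectional fitting.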
With `Nc1nc(=S)c2[nH]cnc2[nH]1`, the concentration at half-maximal activity (AC50) is 35.4 µM (active).
On to `NC(=Nc1ccccc1)Nc1ccccc1`, for which the AC50 was 50 µM (active).
In the case of `O=C(Oc1ccccc1)c1cccc(C(=O)Oc2ccccc2)c1`, the outcome was inactive.
For `C=CCc1ccc(OC)c(OC)c1`, the outcome was inactive.

A short description of a further assay: CEETOX_H295R_PROG_noMTC: CeeTox H295R High-throughput Steroidogenesis Assay for Progesterone (PROG), maximum tolerated concentration (MTC) filtered results only (AID 2283920). Particulars: actives raise or lower the signal. In a few lines: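 Progesterone secreted into medium was measured by HPLC-MS/MS after MTBE extraction, following 48 h chemical exposure (0.1% DMSO) of forskolin-prestimulated (10 uM, 48 h) H295R adrenal cells. Gain or loss fitted against DMSO; no MTC filtering.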
Regarding `Nc1nc(=S)c2[nH]cnc2[nH]1`, the AC50 was 78.8 µM (active).
Consider `NC(=Nc1ccccc1)Nc1ccccc1`, for which the compound was called inactive.
Turning to `O=C(Oc1ccccc1)c1cccc(C(=O)Oc2ccccc2)c1`, the call was inactive.
